Data reported in PubChem BioAssay.
Active and inactive are the calls of the source.

What was measured:
[1] = tested on: Plasmodium falciparum Sir2 (PF13_0152, Sir2A); test: pfSir2 binders on small-molecule microarrays, primary screen, biochemical, small-molecule microarray, 635 nm fluorescence (AID 1098); conditions: small-molecule microarray binding, fluorescence 635 nm; higher = more signal;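 also: score merges spot fluorescence intensity with its signal-to-noise ratio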
[2] = small-molecule microarray binders of probe aDKK1, primary screen, biochemical, biotinylated probe, 635/667 nm fluorescence (AID 1099); conditions: higher = more signal;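 also: score merges 667nm spot fluorescence with signal to noise across triplicate slides; reference of the scale not given here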
[3] = small-molecule microarray binders of probe aCHRDL2, primary screen, biochemical, biotinylated probe, 635/667 nm fluorescence (AID 1100); conditions: higher = more signal
[4] = splicing luciferase reporter signal modulators, primary screen, spliceosome inhibition project, cell-based, HEK293, splice +/- reporter (AID 1101); conditions: luminescence, 24 h, higher = more signal, called active from +8 up or from −8 down;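 also: HEK293 cells carrying a splicing-competent luciferase reporter gene; test concentration not given here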
[5] = molecular target: Fibroblast growth factor 10 (Homo sapiens) (UniProt O15520); test: FGF10 binders on small-molecule microarrays, primary screen, biochemical, small-molecule microarray, 635 nm fluorescence (AID 1102); conditions: FGF10 binding, fluorescence 635 nm, higher = more signal
Sequence of Fibroblast growth factor 10 (Homo sapiens) (O15520 whole entry, looked up): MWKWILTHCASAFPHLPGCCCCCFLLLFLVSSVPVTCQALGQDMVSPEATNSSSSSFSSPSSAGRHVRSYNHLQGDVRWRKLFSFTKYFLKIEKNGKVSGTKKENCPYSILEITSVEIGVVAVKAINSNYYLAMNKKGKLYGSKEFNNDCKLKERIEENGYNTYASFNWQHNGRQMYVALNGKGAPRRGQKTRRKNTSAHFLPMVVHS

[6] = tested on: glycogen synthase kinase-3 (GSK3A per assay name; protocol says GSK3B); test: GSK3 binders on small-molecule microarrays, primary screen, biochemical, small-molecule microarray, 635 nm fluorescence, GSK3A (AID 1103); conditions: small-molecule microarray binding, fluorescence 635 nm; higher = more signal; also: the record names both GSK3A and GSK3B
[7] = molecular target: Epidermal growth factor receptor (Homo sapiens) (UniProt P00533); test: EGFR binders on small-molecule microarrays, primary screen, biochemical, small-molecule microarray, 635 nm fluorescence (AID 1104); conditions: EGFR binding, higher = more signal;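 also: score merges 667 nm emission intensity with spot signal to noise over triplicate slides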
Sequence of Epidermal growth factor receptor (Homo sapiens) (P00533 whole entry, looked up): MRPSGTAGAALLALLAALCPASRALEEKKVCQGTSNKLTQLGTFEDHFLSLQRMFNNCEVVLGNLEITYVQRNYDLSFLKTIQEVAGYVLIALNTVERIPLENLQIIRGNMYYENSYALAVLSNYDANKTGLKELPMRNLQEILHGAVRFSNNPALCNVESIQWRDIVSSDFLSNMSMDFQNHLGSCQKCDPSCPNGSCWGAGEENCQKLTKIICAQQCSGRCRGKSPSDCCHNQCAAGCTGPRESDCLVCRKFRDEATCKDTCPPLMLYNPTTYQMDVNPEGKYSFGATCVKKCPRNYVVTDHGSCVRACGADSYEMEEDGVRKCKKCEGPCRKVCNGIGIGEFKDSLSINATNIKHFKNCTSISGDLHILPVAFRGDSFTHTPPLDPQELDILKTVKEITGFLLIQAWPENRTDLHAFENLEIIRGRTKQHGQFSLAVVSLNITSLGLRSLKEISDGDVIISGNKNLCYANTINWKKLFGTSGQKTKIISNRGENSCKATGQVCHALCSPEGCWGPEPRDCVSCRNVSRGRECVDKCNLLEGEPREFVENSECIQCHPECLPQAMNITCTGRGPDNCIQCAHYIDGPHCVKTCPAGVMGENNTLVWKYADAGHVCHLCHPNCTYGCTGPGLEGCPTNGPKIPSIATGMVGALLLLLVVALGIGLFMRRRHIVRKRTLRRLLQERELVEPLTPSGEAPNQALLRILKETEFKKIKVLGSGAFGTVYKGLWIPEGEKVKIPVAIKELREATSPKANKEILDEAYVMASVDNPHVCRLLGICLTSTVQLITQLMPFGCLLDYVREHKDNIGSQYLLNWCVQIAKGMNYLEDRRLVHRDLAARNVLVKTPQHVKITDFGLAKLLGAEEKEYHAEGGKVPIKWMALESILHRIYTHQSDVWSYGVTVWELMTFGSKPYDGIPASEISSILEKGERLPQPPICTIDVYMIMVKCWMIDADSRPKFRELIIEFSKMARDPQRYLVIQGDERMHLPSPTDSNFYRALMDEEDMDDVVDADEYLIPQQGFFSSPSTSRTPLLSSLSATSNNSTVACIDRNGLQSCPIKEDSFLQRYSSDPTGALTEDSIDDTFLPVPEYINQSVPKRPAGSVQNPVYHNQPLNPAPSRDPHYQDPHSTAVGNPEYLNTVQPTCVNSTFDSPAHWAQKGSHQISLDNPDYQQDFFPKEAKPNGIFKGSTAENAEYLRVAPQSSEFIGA

[8] = molecular target: Follistatin-related protein 3 (Homo sapiens) (UniProt O95633); test: FSTL3 binders on small-molecule microarrays, primary screen, biochemical, small-molecule microarray, 635 nm fluorescence (AID 1105); conditions: FSTL3 binding, higher = more signal;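 also: score merges emission near 667 nm and signal to noise per printed spot across three slides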
Sequence of Follistatin-related protein 3 (Homo sapiens) (O95633 whole entry, looked up): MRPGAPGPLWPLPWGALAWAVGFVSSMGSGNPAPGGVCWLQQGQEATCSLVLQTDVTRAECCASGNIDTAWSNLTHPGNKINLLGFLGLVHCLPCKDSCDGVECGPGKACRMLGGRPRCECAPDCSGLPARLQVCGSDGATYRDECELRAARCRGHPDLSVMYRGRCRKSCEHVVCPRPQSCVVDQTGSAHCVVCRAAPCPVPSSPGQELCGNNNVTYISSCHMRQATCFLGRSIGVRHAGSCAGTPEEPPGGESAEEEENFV

[9] = molecular target: Dickkopf-related protein 1 (Homo sapiens) (UniProt O94907); test: DKK1 binders on small-molecule microarrays, primary screen, biochemical, small-molecule microarray, 635 nm fluorescence scan (AID 1106); conditions: DKK1 binding, higher = more signal;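 also: score merges emission near 667 nm with signal to noise over three replicate slides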
Sequence of Dickkopf-related protein 1 (Homo sapiens) (O94907 whole entry, looked up): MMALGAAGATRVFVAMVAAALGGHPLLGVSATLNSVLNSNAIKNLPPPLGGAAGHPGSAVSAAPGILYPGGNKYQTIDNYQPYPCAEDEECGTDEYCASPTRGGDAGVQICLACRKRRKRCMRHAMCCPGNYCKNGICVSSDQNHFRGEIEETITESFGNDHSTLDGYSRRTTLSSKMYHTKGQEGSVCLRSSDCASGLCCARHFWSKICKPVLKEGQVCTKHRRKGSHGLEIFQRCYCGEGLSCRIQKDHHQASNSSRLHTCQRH

[10] = tested on: Inhibin beta A chain (activin A); test: INHBA (activin A) binders on microarrays, primary screen, biochemical, small-molecule microarray, 635 nm fluorescence scan (AID 1107); conditions: small-molecule microarray binding, higher = more signal;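 also: mouse activin A protein probed at 4.33 µg/mL on printed slides; score merges bound-protein fluorescence near 667 nm with spot signal-to-noise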

Structure (SMILES) | composite z-score [1] | composite z-score [2] | composite z-score [3] | z-score [4] | composite z-score [5] | composite z-score [6] | composite z-score [7] | composite z-score [8] | composite z-score [9] | composite z-score [10]
CC(C)CNC(=O)[C@@H]1c2ccccc2C(=O)N(Cc2cc(C(F)(F)F)cc(C(F)(F)F)c2)[C@H]1c1ccc(CO)cc1 | -0.46 | 0.416 | 0.822 | -0.827 (inactive) | -0.633 | -1.32 | -0.88 | -0.736 | -0.439 | -0.575
COC(=O)[C@@]1(Cc2ccccc2)[C@H]2c3cc(C(=O)N4CCCC4)n(C)c3C[C@H]2CN1C(=O)c1ccccc1 | 0.762 | 1.23 | 0.892 | -1.91 (inactive) | -0.175 | 0.237 | -0.141 | 0.803 | -0.477 | 1.1
COc1ccccc1CN1C(=O)c2ccccc2[C@@H](C(=O)NCCN2CCOCC2)[C@@H]1c1ccc(CO)cc1 | 1.5 | -0.0936 | 0.658 | -0.468 (inactive) | -0.264 | 0.342 | -0.502 | -0.334 | -0.0485 | 0.52
CC(=O)NCCCC[C@@H]1NC(=O)[C@H]2C[C@@H](C(=O)NCCCCCC[N+](C)(C)C)[C@@H](c3cccc(OCCO)c3)N2C1=O | 1.44 | -0.104 | -0.207 | -1.6 (inactive) | 1.17 | 0.917 | 0.848 | 1.58 | 1.85 | 0.695
COc1ccc([Si](C)(C)[C@@H]2[C@@H](CC(=O)N3CCC[C@H]3CO)O[C@]3(C(=O)N(C)c4c(Br)cc(C)cc43)[C@H]2C)cc1 | 0.717 | 0.0781 | 0.0013 | -0.778 (inactive) | 0.801 | 0.889 | 0.35 | 1.42 | 1.1 | 0.809
CN1C(=O)C2C=CC(C(O)c3ccccn3)N(Nc3ccccc3)C2C1=O (stereo not given) | 0.427 | 0.257 | 0.276 | 0.782 (inactive) | 0.3 | 0.422 | 0.389 | 0.157 | -0.0961 | 1.05
Cc1c(NC(=O)CC#N)c(=O)n(-c2ccccc2)n1C | 0.345 | -0.274 | -0.47 | 0.933 (inactive) | 0.118 | 0.526 | 0.322 | 0.367 | 0.273 | -0.256
CN1CCC(CCCO)=CC1c1ccc(CN2CCCC2)cc1 (stereo not given) | 0.988 | 0.331 | 0.756 | 0.873 (inactive) | 1.3 | 1.3 | 1.64 | 1.48 | 1.74 | 1.86
CCN(CC)c1ccc(N2CC=CC34O[C@@H]5/C=C\CCCOC(=O)C5[C@H]3C(=O)N(C(CO)C(C)C)[C@@H]4C2=O)cc1 (stereo not given in full) | 1.23 | -0.252 | -0.0922 | 0.167 (inactive) | -0.711 | -0.748 | -1.05 | -0.8 | -0.681 | 1.11
CO[C@H]1O[C@H](CO)[C@@H](OC(=O)Nc2ccc3c(c2)OCO3)[C@H](OC(=O)Nc2ccccc2)[C@H]1OC(=O)Nc1ccccc1 | 1.48 | 0.132 | 0.398 | 1.89 (inactive) | 0.892 | 1.29 | -0.0701 | 0.848 | 0.295 | 0.395
C=CC[C@@]1(C(=O)O)N=C(c2ccc(OCCCO)cc2)O[C@@H]1c1ccccc1N=[N+]=[N-] | 1.48 | 1.08 | 1.2 | 0.0828 (inactive) | 0.291 | 0.658 | -0.107 | 0.316 | -0.227 | 1.46
COc1ccc(C(O)C2C=CC3C(=O)N(C)C(=O)C3N2Nc2ccccc2)cc1OCc1ccccc1 (stereo not given) | 1.1 | 0.679 | 0.85 | 0.89 (inactive) | 0.868 | 0.841 | 0.165 | 0.814 | -0.0523 | 0.152
O=C1O[C@H](c2ccccc2)[C@H](c2ccccc2)N2[C@H]1[C@@H](C(=O)O)[C@]1(C(=O)Nc3ccc(C#CC4(O)CCCCCC4)cc31)[C@H]2c1ccc(OCCO)cc1 | 0.303 | 0.2 | 0.388 | -0.117 (inactive) | 0.299 | 0.132 | -0.329 | 0.418 | -0.623 | -0.374
COc1ccc(C(O)C2C=CC3C(=O)NC(=O)C3N2Nc2ccccn2)cc1OCc1ccccc1 (stereo not given) | 0.524 | 0.0679 | 0.668 | 1.04 (inactive) | -0.0457 | 0.13 | 0.208 | 0.187 | -0.236 | 0.557
C=CCN1C(=O)[C@]2(O[C@H](CCO)[C@@H]([Si](C)(C)c3ccc(OC)cc3)[C@@H]2C)c2cc(NC(=O)[C@H](C)O)ccc21 | 1.45 | -0.191 | -0.159 | -1.26 (inactive) | 1.27 | 0.984 | -0.191 | 0.267 | 0.0607 | 0.197
COCCOC(=O)N1C(=O)[C@@]2(c3ccccc31)[C@H](C(=O)Nc1nc3ccccc3s1)[C@H]1C(=O)O[C@H](c3ccccc3)[C@H](c3ccccc3)N1[C@@H]2c1ccc(OCCO)cc1 | 1.11 | 0.186 | 0.54 | -0.128 (inactive) | 1.26 | 1.3 | 0.331 | 1.11 | 0.427 | 0.464
C=CC[C@@H](OC(=O)Nc1ccc(OC)cc1)c1ccc(O)c2ccccc12 | 1.43 | -0.0942 | -0.0826 | -0.806 (inactive) | 1.2 | 1.28 | 1.06 | 1.4 | 1.23 | 1.07
O=C/C=C/c1ccc(Cl)cc1 | -0.34 | -0.235 | 0.0073 | -1.05 (inactive) | -0.513 | -0.966 | -0.301 | 0.0697 | 0.0956 | 0.934
CC(C)(C)N1CC=CC23O[C@@H]4/C=C\CCCOC(=O)C4[C@H]2C(=O)N(CCO)[C@@H]3C1=O (stereo not given in full) | 1.59 | -0.0986 | -0.0141 | -0.639 (inactive) | -0.142 | -0.764 | -0.932 | -1.28 | -0.377 | 0.0995
C[C@]1(C(=O)NCc2ccccc2)c2ccccc2C(=O)N(Cc2ccc(OC(F)(F)F)cc2)[C@H]1c1ccc(CO)cc1 | 0.0162 | -0.098 | 0.663 | -0.557 (inactive) | 0.0259 | 0.0034 | -0.535 | 0.115 | -0.393 | 0.0615
CS(=O)(=O)CCOC(=O)C1=CC(c2ccc(CO)cc2)=CC(C2CC2)N(Cc2cc3c(cc2Br)OCO3)C=C1C(=O)OCCS(C)(=O)=O (stereo not given) | 0.848 | 0.296 | 0.351 | 0.883 (inactive) | 1.08 | 1.18 | 0.425 | 0.932 | 0.391 | 0.701
COc1ccc(C#Cc2ccc3c(c2)[C@]2(C(=O)N3)[C@H](C(=O)NC[C@H](O)c3ccccc3)[C@H]3C(=O)O[C@H](c4ccccc4)[C@H](c4ccccc4)N3[C@@H]2c2ccccc2OCCO)cc1 | 1.74 | 0.408 | 0.334 | -0.955 (inactive) | 0.877 | 1.19 | 0.186 | 1.16 | 0.169 | -0.0953
CO[C@H]1O[C@H](CO)[C@@H](OC(=O)Nc2ccc(Oc3ccccc3)cc2)[C@H](OC(=O)Nc2ccccc2)[C@H]1OC(=O)Nc1ccccc1 | 1.5 | 0.636 | 0.766 | 0.511 (inactive) | 1.35 | 1.33 | 0.24 | 1.2 | 0.113 | 0.185
COCCOC(=O)N1C(=O)[C@@]2(c3cc(C#CCCO)ccc31)[C@H](c1ccc(O)cc1)N1[C@H](c3ccccc3)[C@H](c3ccccc3)OC(=O)[C@H]1[C@@H]2C(N)=O | 1.33 | 0.407 | 0.654 | -0.626 (inactive) | 0.173 | 0.169 | -0.709 | -0.0665 | -0.282 | 0.907
C=C(CCCC)C(=O)CC[C@H](OC(=O)c1cccnc1)c1cccc(OCCO)c1 | 0.681 | -0.298 | 0.165 | 4.13 (inactive) | 0.309 | -0.208 | -0.502 | -0.688 | -0.219 | 1.29
COCCOC(=O)N1C(=O)[C@@]2(c3cc(C#CCNC(N)=O)ccc31)[C@H](c1ccc(O)cc1)N1[C@H](c3ccccc3)[C@H](c3ccccc3)OC(=O)[C@H]1[C@@H]2C(=O)NC[C@H](O)c1ccccc1 | 0.193 | 0.614 | 0.689 | 0.716 (inactive) | 1.05 | 0.727 | 0.222 | 1.34 | 1.52 | 0.342
COc1ccc(CCNC(=O)[C@@]2(c3ccc([N+](=O)[O-])cc3)CC(=O)N(CC34CC5CC(CC(C5)C3)C4)[C@@H]2c2ccc(CO)cc2)cc1 | 1.06 | 1.38 | 0.764 | 0.539 (inactive) | 0.76 | 1.07 | 0.453 | 1.03 | 0.828 | 0.432
CN(C)C(=O)[C@@]1(CCC(=O)OC(C)(C)C)N=C(c2ccc(OCCCO)cc2)O[C@H]1c1ccccc1 | 1.75 | 0.559 | 0.401 | -0.919 (inactive) | 0.0744 | 0.556 | -0.58 | -0.725 | -0.887 | 0.366
